Compound activity (PubChem BioAssay)
VLA-4 antagonist = blocks LDV-FITC ligand binding to Mn2+-activated human VLA-4 integrin; inhibition, % at 10 µM (by protocol); Jurkat cells, LDV-FITC binding with Mn2+, flow cytometry; 100% = Mn2+-driven binding gain fully reversed; 24,000 tested, 0.2% active; P13612;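 active = inhibition above 50%; inconclusive = compound itself fluorescent, judged against control cell fluorescence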;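 also: 0% = Mn2+ stimulated cells lacking compound and 100% = ligand binding without Mn2+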
VLA-4 allo ag = allosterically activates the human VLA-4 integrin | 24,000 tested, under 10 active | P13612 | Jurkat cells, LDV-FITC binding, flow cytometry | activation, % at 10 µM (by protocol);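 active = fluorescent ligand binding to cells raised by more than 40% of the manganese-induced maximum; inconclusive = compound's own fluorescence above 85% of the ligand control signal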;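 also: 0% = ligand binding without compound and 100% = manganese-stimulated maximal binding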
26S disassembly = blocks ATP-dependent breakdown of the yeast 26S proteasome. anti-FLAG beads, GFP-proteasome disassembly, flow cytometry. inhibition of disassembly, % (no concentration beside the values). 24,000 tested, 0.2% active;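 active = inhibition of disassembly above about 33%, limit read from the data; inconclusive = likely self-fluorescent, control bead median signal at least 40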;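 also: plate controls were ATP control with full disassembly for no effect and ATP-gamma-S intact proteasomes for full effect; higher percent means more bead fluorescence retained so stronger block of disassembly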
Jurkat autofluor = counter-screen for VLA-4 integrin: compound autofluorescence in Jurkat cells. flow cytometry; active compounds read high; 1 = vehicle-only cell background. 24,000 tested, 0.61% active. fluorescence ratio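 (tested at 10 µM compound in the well)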;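 active = fluorescence ratio above 2.44, which is 1 plus 3 SD of all ratios; inconclusive = signal too bright to measure linearly, ratio around 10 or more; inactive = fluorescence ratio below 2.44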;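 also: green fluorescence of cells measured with 488 nm excitation and 530 nm emission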
Starred values were filed as active, the others as inactive; ? = inconclusive; / = no result shown. Most compounds without a hit are left out; they make up all but 0.96% or so of the library.

SMILES	VLA-4 antagonist	VLA-4 allo ag	26S disassembly	Jurkat autofluor
Cc1ccc(N(CN2CCCC2=O)C(=O)c2ccc(OC(C)C)cc2)cc1	?	?	-0.2	2.39
CCCOc1ccc(/C=c2\sc3nc(-c4ccco4)nn3c2=O)cc1OCC	?	?	124.8*	1.49
N#Cc1c(C(F)(F)F)cc(-c2ccccc2)nc1SCc1nc(N)nc(N2CCOCC2)n1	?	?	35.9	8.65*
CC1=CCC2C(=O)N(c3ccc(C)c(Br)c3)C(=O)C2C1 (stereo not given)	17.0	-4.0	0.4	1.04
CCOC(=O)CN1CC23C=CC(O2)C(C(=O)Nc2ccc(C(C)=O)cc2)C3C1=O (stereo not given)	-1.5	3.0	0.4	1.04
CC(=O)Nc1ccc(Cl)cc1C(=O)O	-0.7	-1.3	-0.3	0.98
O=C(NCC12CC3CC(CC(C3)C1)C2)c1cc2n(n1)C(C(F)(F)F)CC(c1ccco1)N2 (stereo not given)	?	?	-4.8	3.52*
Cc1cc(/C=c2/sc3nc4ccccc4n3c2=O)c(C)n1-c1ccccn1	?	?	2.1	3.67*
CCCOc1ccc(N)cc1N	?	?	4.6	7.89*
Cc1cccc(C2N(c3ccc(F)cc3)C(=O)C3CCCN32)c1 (stereo not given)	?	?	60.8*	1.22
Cc1cccn2c(=O)c3cc(C(=O)N(C)C)n(C)c3nc12	?	?	-1.6	3.09*
COc1ccc2cc3cc(C(=O)NCCc4ccc(OC)c(OC)c4)oc3nc2c1	?	?	0.2	1.14
CCOC(=O)c1cc2c(=O)n3ccccc3nc2n(CC(C)C)c1=NC(=O)c1ccco1	-8.7	3.0	-0.1	1.14
Cc1ccc(C2N(c3ccc(F)cc3)C(=O)C3CCCN32)cc1 (stereo not given)	-6.0	0.0	16.1	1.11
C=CCOc1ccccc1/C=c1\sc2nc(=O)c(C)nn2c1=O	-24.0	10.0	0.7	1.11
O=C(Cc1c(C(=O)O)[nH]c2ccccc12)NCCN1CCN(c2ccccc2F)CC1	8.0	0.0	1.1	1.03
Cc1ccc(S(=O)(=O)Nc2cc(C(=O)NCCN3CCCC3)ccc2N2CCCCC2)cc1	3.0	3.0	105.2*	0.96
Cc1ccc(CCNC(=O)c2coc3nc4ccccc4nc23)cc1	?	?	?	4.18*
CCOC(=O)c1cc2c(=O)n3cccc(C)c3nc2n(Cc2ccco2)c1=NC(=O)c1cccnc1	?	?	1.1	5.54*
Cc1noc(/C=C/c2ccco2)c1S(=O)(=O)N1CCC(C(=O)N2CCc3ccccc3C2)CC1	12.0	-8.0	41.6*	1.11
COc1ccc2c(C(=O)CN(C)C3CCCCC3)c[nH]c2c1	?	?	10.3	6.7*
C=CCOC(=O)C(C#N)c1nc2ccccc2nc1N1CCN(Cc2ccccc2)CC1 (stereo not given)	?	?	4.7	2.82*
CCOC(=O)C(CC)Sc1nc(-c2ccc(OC)cc2)nc2c1c(=O)n(C)c(=O)n2C (stereo not given)	10.0	-6.0	0.7	1.23
CC1CCCN(CCCNC(=O)c2coc3nc4ccccc4nc23)C1 (stereo not given)	?	?	?	4.67*
CCOC(=O)N1CCC(Nc2nc3ccccc3n3nnnc23)CC1	?	?	3.8	7.98*
SMILES	VLA-4 antagonist	VLA-4 allo ag	26S disassembly	Jurkat autofluor
COc1cccc(N2CCN(c3ncnc4c3[nH]c3ccc(F)cc34)CC2C)c1 (stereo not given)	95.0*	-36.3	4.9	1.07
Nc1nc(Cn2nnc(-c3ccccc3F)n2)nc(N2CCOCC2)n1	-5.0	2.0	1.4	1
CC1CC(C)CN(Cc2nc3c(c(=O)n(C)c(=O)n3C)n2Cc2ccccc2Cl)C1 (stereo not given)	0.0	-4.0	0.2	1.04
Cc1ccc(-n2nnc3c(SCC(=O)N4CCN(c5ccccc5)CC4)ncnc32)cc1	?	?	-0.1	1.37
COC(=O)C1Cc2c([nH]c3ccccc23)CN1 (stereo not given)	?	?	2.5	4.09*
CCC(CC)C(=O)Nc1c2cnn(-c3ccccc3)c2nc(=O)n1-c1ccccc1	53.0*	-17.0	-0.9	1.06
COc1ccc2[nH]c3c(N4CC(C)OC(C)C4)ncnc3c2c1 (stereo not given)	13.0	8.0	/	1.04
CCOC(=O)C1=C(C)OC(N)=C(C#N)C1c1ccoc1 (stereo not given)	-18.0	7.5	0.1	0.89
CC1CCN(CCCNC(=O)c2coc3nc4ccccc4nc23)CC1	?	?	10.9	2.36
CCNC(=O)c1cc2c(=O)n3cccc(C)c3nc2n1C	?	?	-0.8	1.45
CCOC(=O)c1cc2c(=O)n3ccccc3nc2n(Cc2ccco2)c1=NC(=O)c1cccnc1	?	?	-1.0	4.34*
CCOC(=O)c1cc2c(=O)n3ccccc3nc2n(CCCOC)c1=NC(=O)c1cccnc1	10.0	0.0	1.4	1.11
Cc1ccc(S(=O)(=O)Nc2cc(C(=O)NCCN(C)C)ccc2N2CCCCC2)cc1	17.0	-3.0	0.0	0.98
O=C(c1nn2cccnc2c1Cl)N1CCN(c2ccccc2)CC1	2.0	-2.0	0.6	1.03
Cc1oc(-c2ccc(Cl)cc2)nc1CS(=O)CC(=O)NCCN1CCCC1 (stereo not given)	-11.0	-2.0	154.5*	0.81
CCOC(=O)N1CCN(C(=O)C2CCCN(Cc3nc(-c4ccc(Cl)cc4)oc3C)C2)CC1 (stereo not given)	-6.0	-3.0	3.4	1.07
Cc1oc(-c2ccc(Cl)cc2)nc1CN1CCCC(C(=O)N2CCc3ccccc32)C1 (stereo not given)	59.0*	-10.0	0.1	1.14
CCCn1c(=NC(C)=O)c(C#N)cc2c(=O)n3cccc(C)c3nc21	-5.0	-3.5	66.9*	1.09
